In the library only some 21% were active in any assay of this set; here they are far more common.
Pf growth 48h = Primary qHTS for delayed death inhibitors of the malarial parasite plastid, 48 hour incubation; P. falciparum luciferase growth in erythrocytes, 48 h; Potency, µM (top dose mostly 28.7 µM), inactives show at the top dose activity change, negative = inhibition, hits mostly inhibitors; actives 5.9% (n = 310,000); AID 504832, 2011; further: potency means the concentration at half of the fitted maximal effect; on the % scale 0 is the no-effect control and ±100 the full control effect
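Here the parasites carry a stable luciferase gene and grow inside erythrocytes in Albumax-based RPMI medium with compound for one erythrocytic cycle. Activity is scored as loss of luminescent signal.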
CHX counter = Cycloheximide Counterscreen for Small Molecule Inhibitors of Shiga Toxin; actives 12% (n = 300,000); max response, %; cell reporter, cycloheximide protein synthesis inhibition counterscreen; AID 2314, 2010; in the data active means max response mostly above about 13%, no sharp cut-off; inactive means mostly below about 14%; further: read at 38.3 µM for the half of the compounds with a filed dose; 0% is about no effect
Pf growth 96h = Primary qHTS for delayed death inhibitors of the malarial parasite plastid, 96 hour incubation. Potency, µM (top dose mostly 28.7 µM), inactives show top-dose activity change, negative = inhibition, actives largely listed as inhibitors. actives 6.9% (n = 320,000). P. falciparum luciferase reporter growth, 96 h; further: potency means the concentration at half of the fitted maximal effect; on the % scale 0 is the no-effect control and ±100 the full control effect
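P. falciparum expressing integrated firefly luciferase, in erythrocytes at 2% hematocrit, 0.05% parasitemia, incubated with compounds 96 h at 37 C, 5% CO2. Growth inhibition read as loss of luminescence; two-generation exposure targets delayed-death apicoplast inhibitors.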
Shiga toxin inh = A qHTS for Small Molecule Inhibitors of Shiga Toxin; inhibition, % at 38.7 µM; Vero cells, Shiga toxin protein synthesis inhibition reporter; actives 9.2% (n = 290,000); in the data active means inhibition mostly above about 28%, no sharp cut-off; inactive means mostly below about 43%; further: 0% is about no effect
HCMV antiviral = qHTS Assay for inhibitors of the human cytomegalovirus (HCMV); HFF cells, HCMV-luciferase reporter, 72 h; hits give low values; activity change, negative = inhibition, % at 57.5 µM; actives 4.5% (n = 410,000); AID 1259415, 2018; in the data active means activity change below about -60%; inconclusive means no clear call, values can overlap the other calls; inactive means above about -39%; further: on the % scale 0 is the no-effect control and ±100 the full control effect
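Compounds were evaluated in HFFs infected with an HCMV luciferase reporter virus (MOI 1 PFU/cell). Luciferase in lysates collected 72 h post infection served as the replication measure.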
HCV inhibitor = qHTS Assay for Inhibitors of Hepatitis C Virus (HCV). actives 3.4% (n = 340,000). Huh7.5.1 HCVcc-Cre infection, luciferase reporter, 44 h. Potency, µM (titrated, usually from 41.8 µM), for the others: top-dose activity change, negative = inhibition, most hits filed as inhibitors; further: potency means the concentration at half of the fitted maximal effect; on the % scale 0 is the no-effect control and ±100 the full control effect
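HCVcc-Cre virus at an moi near 0.5 was added right after compound to cells cultured 4 h from seeding (1,000 cells/well). Luciferase activity was determined 44 h later, 15 min after substrate addition at RT.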
* = called active by the depositor; [ ] = another dose, or the depositor's remark. Unless noted, the call rests on the fitted dose curve; in most records, active means well fitted inhibition curve with a large enough effect; inconclusive means small, poorly fitted or top-dose-only effect, or another doubt; inactive means no such curve, though single readings can be large or run the other way.

Screening O=C(CNCc1cccnc1)Nc1cc(C(F)(F)F)ccc1N1CCOCC1 returned Pf growth 48h inconclusive, CHX counter -4, Pf growth 96h inconclusive, Shiga toxin inh -8, HCMV antiviral 0 and HCV inhibitor -1%.
COc1ccc(OCC(=O)Nc2ccc3c(c2)nc(CCn2ccccc2=O)n3C)cc1 was read as Pf growth 48h inconclusive, CHX counter 5, Pf growth 96h 5.2µM*, Shiga toxin inh 14, HCMV antiviral inconclusive and HCV inhibitor -11%.
For Cc1ccc(S(=O)(=O)NCC2COc3ccccc3O2)cc1 (stereo unspecified) the results were Pf growth 48h 5%, CHX counter 14, Pf growth 96h 180%, Shiga toxin inh -4, HCMV antiviral -26 and HCV inhibitor 0%.
COc1ccccc1NC(=O)C(=O)NCC(c1ccco1)N1CCc2ccccc2C1 (stereo unspecified) was read as Pf growth 48h 5.2µM*, Pf growth 96h inconclusive, HCMV antiviral -13 and HCV inhibitor 10%.
For CCOc1ccc(NC(=O)CSc2nnc(C3CC3)n2C)cc1S(=O)(=O)N1CCCCC1 the results were Pf growth 48h inconclusive, Pf growth 96h inconclusive, HCMV antiviral -3 and HCV inhibitor -2%.
Screening CCCOc1ccc(/C(O)=C2/C(=O)C(=O)N(CCCn3ccnc3)C2c2cccs2)cc1 (stereo unspecified) returned Pf growth 48h 17%, CHX counter 16*, Pf growth 96h 16%, Shiga toxin inh 13, HCMV antiviral -10 and HCV inhibitor 6%.
For CCOc1ccc(NS(=O)(=O)c2ccc(C(=O)N(C)CC(=O)Nc3ccc(C)cc3)cc2)cc1 the results were Pf growth 48h inconclusive, Pf growth 96h 0%, HCMV antiviral -34 and HCV inhibitor -6%.
For O=[N+]([O-])c1ccc(O)c(Nc2ncnc3ccc(Br)cc23)c1 the results were Pf growth 48h inconclusive, CHX counter -4, Pf growth 96h 0%, Shiga toxin inh 8, HCMV antiviral -20 and HCV inhibitor -16%.
For Cc1ccc(CSCC(=O)Nc2ccccc2)cc1 the results were Pf growth 48h -7%, CHX counter 32*, Pf growth 96h inconclusive, Shiga toxin inh 26* and HCV inhibitor 4%.
Screening CC1CCC(NC(=O)CC(C)(C)Cc2nc3ccccc3c(=O)[nH]2)CC1 (stereo unspecified) returned Pf growth 48h 9%, CHX counter 16*, Pf growth 96h inconclusive, Shiga toxin inh 51, HCMV antiviral inconclusive and HCV inhibitor inconclusive.
For O=C(/C=C/c1ccco1)Nc1cccnc1Cl the results were Pf growth 48h 186%, CHX counter 46*, Pf growth 96h 101%, Shiga toxin inh 157*, HCMV antiviral -8 and HCV inhibitor 8%.
Nc1nc(N)c2c(n1)CCCC2 was read as Pf growth 48h inconclusive, CHX counter 2, Pf growth 96h inconclusive, Shiga toxin inh -6, HCMV antiviral -33 and HCV inhibitor 0%.
Screening Cc1ccc([C@H]2C[C@@H](O)[C@H](n3cc(-c4ccc(F)cc4)nn3)CN2Cc2cccs2)cc1 returned HCMV antiviral -17.
CC(=O)Nc1ccc(/C=N/Nc2nc3ccccc3s2)cc1 was read as Pf growth 48h 51%, CHX counter 54*, Pf growth 96h 422%, Shiga toxin inh 72*, HCMV antiviral 88 and HCV inhibitor -4%.
O=C(OCc1nnc(-c2ccccc2)o1)c1ccccc1 was read as Pf growth 48h 55%, CHX counter 29*, Pf growth 96h 36%, Shiga toxin inh 90*, HCMV antiviral -6 and HCV inhibitor 29%.
